The supplement of paper PMC3334620
Over roughly 33,000 sequences, “E-score (-0.5 to 0.5)” has its median near -0.011; the highest 2% begin near 0.28. This excerpt belongs to a sample that is enriched for the highest values.

target: T1, Gcr1 (UniProt P07261); assay: PBM E-score (8-mer binding enrichment) (E-score (-0.5 to 0.5)); higher = stronger / more preferred TF binding; conditions: protein concentration: 100 nM; construct: GST-full length
T1 sequence: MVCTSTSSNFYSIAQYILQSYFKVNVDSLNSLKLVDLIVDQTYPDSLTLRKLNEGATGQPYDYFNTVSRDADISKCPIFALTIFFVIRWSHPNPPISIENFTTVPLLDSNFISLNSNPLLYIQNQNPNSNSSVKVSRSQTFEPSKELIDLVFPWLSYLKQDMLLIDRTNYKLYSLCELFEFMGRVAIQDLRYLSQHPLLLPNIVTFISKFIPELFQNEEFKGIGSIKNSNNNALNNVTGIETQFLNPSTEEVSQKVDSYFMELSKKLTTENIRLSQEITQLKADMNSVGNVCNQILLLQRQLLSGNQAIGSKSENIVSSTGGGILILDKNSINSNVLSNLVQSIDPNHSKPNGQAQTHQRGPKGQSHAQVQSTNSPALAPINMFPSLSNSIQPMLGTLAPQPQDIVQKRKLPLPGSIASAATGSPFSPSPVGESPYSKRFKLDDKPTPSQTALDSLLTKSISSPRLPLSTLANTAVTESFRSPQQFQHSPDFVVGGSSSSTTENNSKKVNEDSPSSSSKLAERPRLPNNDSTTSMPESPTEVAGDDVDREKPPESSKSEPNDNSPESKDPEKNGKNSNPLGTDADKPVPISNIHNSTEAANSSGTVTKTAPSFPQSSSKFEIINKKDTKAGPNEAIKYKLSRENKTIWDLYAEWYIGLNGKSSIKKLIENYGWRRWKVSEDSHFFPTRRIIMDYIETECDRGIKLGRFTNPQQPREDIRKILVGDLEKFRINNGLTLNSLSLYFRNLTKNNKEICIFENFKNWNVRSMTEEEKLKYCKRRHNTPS
Procedure: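 Universal 'all 10-mer' protein binding microarrays (Agilent AMADID 015681) probed with GST-tagged S. cerevisiae TFs (full-length or DBD) made by in vitro transcription/translation (PURExpress), about 100-200 nM. Bound TF was detected with fluorescent anti-GST. Each ungapped 8-mer (which stands for itself and its reverse complement) is scored by the PBM enrichment score (E-score), a modified Wilcoxon-Mann-Whitney statistic from -0.5 to +0.5, computed with the Universal PBM Analysis Suite. Scale: above 0.35 generally sequence-specific binding.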

Sequence	PBM E-score
AGGCGTGA	-0.191
AGTCCGTG	-0.0968
GAAGCCAC	0.417
ACACGAAA	-0.131
CGAGCCAC	-0.116
ATTGGAAG	0.363
CTGCCGAA	-0.0682
GAGGTGCA	-0.125
CGAATGTA	-0.0414
AGAAGCAC	0.126
GAGTTCAC	-0.0309
GTCAAGGA	0.0238
TGGCGCAA	-0.0289
CGGAATAA	-0.168
AGTGGACG	0.315
AGCAGCCC	0.2
ATGAATCC	0.0178
GAGGAATA	-0.146
CCCTTCCA	-0.0993
AGCCAGAA	0.13
AAGGTGCA	-0.0118
GTCCAGAA	0.0699

Sequence	PBM E-score
CTGGAAAA	-0.00671
AGCTTCAA	0.0987
ATAGAGGC	0.174
GTGCTACA	-0.119
GGTGCTGA	0.335
CAGGGAGG	-0.257
TCCATAGA	0.203
GTCCACGA	-0.0295
ATTCCGTC	0.0616
CGAGTAGC	-0.018
CCCGACGG	-0.158
AACTTCCG	0.267
CGGGCTTC	0.415
GCAGCAGC	0.307
AGGCGCCG	0.354
AGTCTTCG	-0.124
AGAAGCCC	0.386
CGGCGCCA	0.308
ATCCCTTA	-0.00764
CAGATAGG	0.0828
CCGCAAAA	0.0921
GAGCATCC	0.398

Sequence	PBM E-score
TGAACCAA	0.022
GCGCCTAA	0.407
AAAGGACG	0.025
ATATATTA	0.0581
ATGGCCCG	-0.309
CCGGCATA	0.0787
CAATCTGG	-0.0284
AGTTCCAC	0.0854
CCACTACA	0.194
AGGAACCG	0.139
GCAGGGGA	-0.102
ACCGGAAG	0.303
CTCCAGAA	0.0346
ACAGCTTG	-0.199
TAGCCTCA	-0.053
CGGGATCA	0.245
GAGCCGTA	0.0183
ACCGACGC	-0.0878
CATTAGGC	-0.0378
ACATTACA	0.178
ACAAGATA	0.102
TGGATCCA	0.317

Sequence	PBM E-score
AATGTGAT	-0.0732
CAAAGAAG	0.184
TGTAGCAA	-0.0217
CACACAAG	0.128
CTGGTTCC	0.34
ACAAGATG	0.294
AGCGTCCG	0.165
CTCTGTTC	-0.0161
CGTGCATC	0.00547
ATCCACGA	0.0269
AGGGCAGC	0.0608
GTGAGAAC	-0.0123
ACCGGATC	0.0302
AAGCCGAT	-0.0786
CCTGCCAC	0.0404
ATAGACGC	0.377
AACATCGC	-0.031
GTTTATAA	0.129
AAAAAGCT	-0.183
CGGGAACC	0.289
